Inconclusive results are not listed. Active and inactive are the calls of the source. The call rests on the fitted dose curve; in most records, active means well fitted cell-killing curve with a large enough effect; inconclusive means small, poorly fitted or top-dose-only effect, or effect the other way; inactive means flat fitted curve, though single readings scatter.
How the values were obtained:
Assay in all cases: Primary qHTS to identify gynecologic anti-cancer compounds using libraries of approved drugs and bioactive compounds (AID 1345084); further: nearly all actives have a fitted effect of over 55% in size
Details in all cases: Gynecologic cancer cell panel viability, ATPlite luminescence, 48 h; series mostly up to 57.5 µM
PA-1 = system: PA-1
Outline: (§1)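 ATP-based viability (ATPlite), 1,000 cells/well, 16 h pre-incubation, 48 h compound at 37 C, 5% CO2, 15 min RT before read.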

SKOV3 = system: SKOV3
Outline: as §1

Tov-21-G = system: Tov-21-G
Outline: as §1

Tov112D = system: Tov112D
Outline: as §1
On the % scale 0 is the no-effect control and ±100 the full control effect.

CC1C(=O)OCC2=CC[N+]3([O-])CCC(OC(=O)C(C)(O)C1(C)O)C23 (stereo not drawn)
inactive: Potency (PA-1) | Potency (SKOV3) | Potency (Tov-21-G) | Potency (Tov112D)

COC(=O)C1(C)CCCC2(C)c3ccc(C(C)C)cc3C(O)C(O)C12 (stereo not drawn)
inactive: Potency (PA-1) | Potency (SKOV3) | Potency (Tov-21-G) | Potency (Tov112D)

C=C(C)[C@@H]1CC[C@]2(CO)CC[C@]3(C)[C@H](CC[C@@H]4[C@@]5(C)CC[C@H](O)C(C)(C)[C@@H]5CC[C@]43C)[C@@H]12
inactive: Potency (PA-1) | Potency (SKOV3) | Potency (Tov-21-G) | Potency (Tov112D)

CN(C)CCC[C@]1(c2ccc(F)cc2)OCc2cc(C#N)ccc21
inactive: Potency (PA-1) | Potency (SKOV3) | Potency (Tov-21-G) | Potency (Tov112D)

C=CCC1=C[C@]2(OC)[C@H](C)[C@@H](c3ccc(OC)c(OC)c3)O[C@]2(OC)CC1=O
inactive: Potency (PA-1) | Potency (SKOV3) | Potency (Tov-21-G) | Potency (Tov112D)

CNc1nc(Cc2ccccc2)nc2c1CCNC[C@@H]2C
inactive: Potency (PA-1) | Potency (SKOV3) | Potency (Tov-21-G) | Potency (Tov112D)

COc1ccc(-n2c(=O)[nH]c3cc(C(=O)NCc4ccc(Cl)cc4)sc3c2=O)nc1OC
inactive: Potency (PA-1) | Potency (SKOV3) | Potency (Tov-21-G) | Potency (Tov112D)

CC(=O)OCC1OC(O[C@H]2CC[C@@]3(C)C(CC[C@]4(C)C3CC=C3[C@@H]5CC(C)(C)CC[C@]5(C(=O)O)CC[C@]34C)[C@]2(C)CO)C(O)C(O)C1OC1OC(C)C(O)C(OC2OCC(O)C(O)C2O)C1O (stereo partly drawn)
inactive: activity change, negative = cytotoxicity (PA-1) -3.48% [at 11.6 µM] | activity change, negative = cytotoxicity (SKOV3) 19.9% [at 11.6 µM] | activity change, negative = cytotoxicity (Tov-21-G) 6.07% [at 11.6 µM] | activity change, negative = cytotoxicity (Tov112D) 0% [at 11.6 µM]

C[C@@H]1C[C@@H](O)[C@@]2(CO)C(CO)=CCC[C@@H]2[C@@]12C[C@@H](c1ccoc1)OC2=O
inactive: Potency (PA-1) | Potency (SKOV3) | Potency (Tov-21-G) | Potency (Tov112D)

Nc1ncnc2c1ncn2[C@H]1O[C@@H](C(=O)N2CCN(CC(=O)Nc3cccc4c3CNC4=O)CC2)[C@H](O)[C@@H]1O
inactive: Potency (PA-1) | Potency (SKOV3) | Potency (Tov-21-G) | Potency (Tov112D)

CCOc1nc2c(N)ncnc2n1CC
inactive: Potency (PA-1) | Potency (SKOV3) | Potency (Tov-21-G) | Potency (Tov112D)

Cc1c(NC(=O)N2CCOCC2)ccc2c1c1ccccc1n2C(C)C
inactive: Potency (PA-1) | Potency (SKOV3) | Potency (Tov-21-G) | Potency (Tov112D)

C=C1[C@H]2CCC3[C@]4(C)CCC[C@@](C)(C(=O)O)C4CC[C@]3(C2)[C@H]1OC(C)=O (stereo partly drawn)
inactive: Potency (PA-1) | Potency (SKOV3) | Potency (Tov-21-G) | Potency (Tov112D)

CC1CCC2(C(=O)O)CCC3(C)C(=CCC4C5(C)CCC(O)C(C)(C(=O)O)C5CCC43C)C2C1(C)O (stereo not drawn)
inactive: Potency (PA-1) | Potency (SKOV3) | Potency (Tov-21-G) | Potency (Tov112D)

NCCCCN(Cc1nc2ccccc2[nH]1)[C@H]1CCCc2cccnc21
inactive: Potency (PA-1) | Potency (SKOV3) | Potency (Tov-21-G) | Potency (Tov112D)

CC1(C)CC=C(c2cnc3ccccc3c2)c2cc(C(=O)Nc3ccc(C(=O)O)cc3)ccc21
inactive: Potency (PA-1) | Potency (SKOV3) | Potency (Tov-21-G) | Potency (Tov112D)

C=Cc1cc2oc(-c3ccc(O)c(F)c3)nc2cc1O
inactive: Potency (PA-1) | Potency (SKOV3) | Potency (Tov-21-G) | Potency (Tov112D)

C[C@@H]1CC[C@]2(C(=O)O)CC[C@]3(C)C(=CCC4[C@@]5(C)C[C@@H](O)[C@H](O)[C@@](C)(CO)C5CC[C@]43C)C2[C@H]1C (stereo partly drawn)
inactive: Potency (PA-1) | Potency (SKOV3) | Potency (Tov-21-G) | Potency (Tov112D)

O=C(OC[C@H]1O[C@H](O[C@]2(CO)O[C@H](CO)[C@@H](O)[C@@H]2O)[C@H](O)[C@@H](O)[C@@H]1O)c1ccc(O)cc1
inactive: Potency (PA-1) | Potency (SKOV3) | Potency (Tov-21-G) | Potency (Tov112D)

O=C(O)c1ccnc(-c2cc(C(=O)NCCc3ccccc3)ccn2)c1
inactive: Potency (PA-1) | Potency (SKOV3) | Potency (Tov-21-G) | Potency (Tov112D)

CCC(C)/C=C(C)/C=C/C1=CC2=C(Cl)C(=O)C(C)(O)C(=O)C2(O)C(OC)O1 (stereo not drawn)
inactive: Potency (PA-1) | Potency (SKOV3) | Potency (Tov-21-G) | Potency (Tov112D)

C/C=C1/C[N+](C)([O-])C2Cc3c([nH]c4ccccc34)C(=O)CC1C2C(=O)OC (stereo not drawn)
inactive: Potency (PA-1) | Potency (SKOV3) | Potency (Tov-21-G) | Potency (Tov112D)

CC1=CC(=O)[C@]2(O[C@@H]3O[C@@H](C)[C@H](O)[C@@H](O)[C@H]3O)C=CO[C@@H](O[C@@H]3O[C@H](CO)[C@@H](O)[C@H](O)[C@H]3O)[C@H]12
inactive: Potency (PA-1) | Potency (SKOV3) | Potency (Tov-21-G) | Potency (Tov112D)

COc1c(O)cc2c(c1O)C(=O)O[C@H](C)[C@H]2O
inactive: Potency (PA-1) | Potency (SKOV3) | Potency (Tov-21-G) | Potency (Tov112D)

CC(CCO)CCC1C2(C)CCCC(C)(C)C2CC[C@@]1(C)O (stereo partly drawn)
inactive: Potency (PA-1) | Potency (SKOV3) | Potency (Tov-21-G) | Potency (Tov112D)

COc1cc(Cc2cnc(N)nc2N)c(C(C)C)cc1OC
inactive: Potency (PA-1) | Potency (SKOV3) | Potency (Tov-21-G) | Potency (Tov112D)

CC(C)CC(=O)O[C@@H]1O[C@H](CO)[C@@H](O[C@H]2O[C@H](C)[C@@H](N[C@H]3C=C(CO)[C@@H](O[C@H]4O[C@H](CO)[C@@H](O[C@H]5O[C@H](CO)[C@@H](O[C@H]6O[C@H](CO)[C@@H](O)[C@H](O)[C@H]6O)[C@H](O)[C@H]5O)[C@H](O)[C@H]4O)[C@H](O)[C@H]3O)[C@H](O)[C@H]2O)[C@H](O)[C@H]1O
inactive: activity change, negative = cytotoxicity (PA-1) -1.75% [at 11.6 µM] | activity change, negative = cytotoxicity (SKOV3) 18.6% [at 11.6 µM] | activity change, negative = cytotoxicity (Tov-21-G) 2.23% [at 11.6 µM] | activity change, negative = cytotoxicity (Tov112D) -0.277% [at 11.6 µM]

Reference: PubChem BioAssay (NCATS)
